# An excerpt weighted towards active compounds, which were near 6.2% of everything screened.
# KinaseGlo FLuc – Counterscreen for Luciferase (Kinase-Glo TM) Inhibition; 0.28% of 200,000 active; Potency, µM (highest dose often 38.3 µM), without a hit: at the top dose activity change, negative = inhibition, actives largely listed as inhibitors; Kinase-Glo luciferase, ATP luminescence, 8 min; AID 1379, 2008; note: nearly all actives have a fitted effect of over 60% in size
#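 Compounds were added to a substrate mix at pH 7.2 (50 mM imidazole, 10 uM ATP, within the enzyme's linear range), followed by Kinase-Glo detection reagent; luminescence was measured after 8 minutes at ambient temperature.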
# VP16 counter – VP16 counterscreen qHTS for inhibitors of ROR gamma transcriptional activity; Drosophila S2 Gal4-VP16 UAS-luciferase, luminescence, 20 h; Potency, µM (titrated, usually from 53.6 µM), for the others: at the highest dose activity, negative = inhibition, actives largely listed as inhibitors; 3.5% of 310,000 active;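 note: Gal4-VP16 expression switched on by copper sulfate through the metallothionein promoter; nearly all actives have a fitted effect of over 50% in size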
# RORgamma inh – qHTS for inhibitors of ROR gamma transcriptional activity | Nuclear receptor ROR-gamma (Mus musculus), P51450 | Drosophila S2 Gal4-RORgamma UAS-luciferase reporter, 20 h | Potency, µM (highest dose often 53.6 µM), without a hit: top-dose activity change, negative = inhibition, usual class: inhibitors | 5.4% of 310,000 active | AID 2551, 2010; note: nearly all actives have a fitted effect of over 60% in size
# Target sequence (P51450 whole entry, looked up, the tested form may be a part): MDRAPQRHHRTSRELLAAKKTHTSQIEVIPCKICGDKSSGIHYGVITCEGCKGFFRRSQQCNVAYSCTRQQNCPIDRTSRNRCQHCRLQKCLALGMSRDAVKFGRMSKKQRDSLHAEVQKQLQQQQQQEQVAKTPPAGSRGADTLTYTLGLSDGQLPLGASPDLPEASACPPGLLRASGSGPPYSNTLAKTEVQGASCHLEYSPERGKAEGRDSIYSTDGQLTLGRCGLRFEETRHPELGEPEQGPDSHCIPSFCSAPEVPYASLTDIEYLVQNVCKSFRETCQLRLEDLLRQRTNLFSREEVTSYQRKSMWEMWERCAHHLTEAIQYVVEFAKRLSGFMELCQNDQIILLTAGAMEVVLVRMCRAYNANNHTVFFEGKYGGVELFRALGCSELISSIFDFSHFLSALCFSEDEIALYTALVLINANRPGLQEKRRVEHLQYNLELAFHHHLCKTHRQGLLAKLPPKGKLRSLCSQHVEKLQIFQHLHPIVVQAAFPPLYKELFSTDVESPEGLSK
#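 Using a luciferase readout, inhibitors were identified by reduced reporter activity in Drosophila cells coexpressing a copper-inducible Gal4–ROR gamma fusion and UAS-driven Photinus luciferase, incubated 20 hr after 700 uM copper sulfate.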
# Starred values were filed as active, the others as inactive; u = inconclusive; x = not tested or not shown; [ ] = another dose, or the depositor's remark. Calls come from the whole dose curve; as a rule, active = well fitted curve in the direction sought with a large enough effect; inconclusive = small, poorly fitted or top-dose-only effect, or another doubt; inactive = no such curve, though single readings can be large; an effect the other way counts as inactive or inconclusive. % is set by controls: 0 for no effect and ±100 for the full control effect; potency is the fitted concentration of half-maximal effect.
SMILES,KinaseGlo FLuc,VP16 counter,RORgamma inh
CCN(CC)c1ccc(/C=N/NC(=O)c2ccco2)c(O)c1,x,3.2µM*,0.79µM*
CC(=O)c1cccc(NC(=S)NCCC2=CCCCC2)c1,2%,7.1µM*,7.1µM*
O=C1N/C(=N\c2ccccn2)SC1Cc1ccc(Cl)cc1 (stereo not given),0%,3.2µM*,2µM*
Cc1noc(C(=O)NC2CCCCC2)c1Cl,x,6%,-1%
CCC(C)c1ccc(NC(=S)NCc2cccnc2)cc1 (stereo not given),5%,22µM*,u
COC(=O)c1ccc(C(=O)OC)c(NC(=S)N2CCN(c3ccccc3F)CC2)c1,3%,-3%,u
Cn1c(=S)[nH]c2c(c1=O)C(C)(C)Cc1ccccc1-2,-1%,u,-3%
O=C(NCc1ccccc1)c1ccc(Oc2ccc(C(=O)NCc3ccccc3)cc2)cc1,1%,-5%,-1%
O=C1CC(c2ccc(F)cc2)SC(N(c2ccccc2)c2ccccc2)=N1 (stereo not given),-1%,2%,-16%
COc1ccc2cc(C(=O)C3CCCN(C(=O)Cc4c(C)noc4C)C3)ccc2c1 (stereo not given),-1%,-8%,25%
CCOC(=O)OC(C)OC(=O)C1N2C(=O)C(NC(=O)C(N)c3ccccc3)C2SC1(C)C (stereo not given),-1%,u,-1%
CCOC(=O)C1CCN(C(=O)COc2ccc(Br)cc2C)CC1,2%,-22%,-22%
COc1ccc(-c2c(C3C4C=CCC(C)C4C(=O)N3Cc3ccccc3)ccc3ccccc23)cc1OC (stereo not given),x,6%,6%
Cc1cccc(NC(=S)N(CCCN2CCOCC2)C(C)c2cc3ccccc3o2)c1C (stereo not given),2%,u,10µM*
CCc1ccc(S(=O)(=O)/N=C2\C=C(Nc3cccc(C(=O)O)c3)C(=O)c3ccccc32)cc1,x,u,11µM*
Cc1ccc(C2=NC(C)(C)NC2=O)cc1,2%,0%,-10%
C=CCn1c(Cc2nc3ccccc3[nH]2)n[nH]c1=S,-4%,x,-9%[0.365 µM]
COc1cc(NC(=O)CCCn2c(=S)[nH]c3ccccc3c2=O)cc(OC)c1OC,-2%,1%[10 µM],u
CCN(CC(=O)Nc1ccc2c(c1)CCC2)Cc1nc2ccccc2c(=O)[nH]1,1%,-3%[0.365 µM],5µM*
CC(=O)NC(=S)Nc1cccc([N+](=O)[O-])c1,0%,16%,u
c1ccc(N(c2ccccc2)c2nc(-n3ccnc3)nc(-n3ccnc3)n2)cc1,-3%,-13%,-28%
Cc1cc(N2CCN(C)CC2)ccc1NC(=O)c1c2c(nc3ccccc13)CCN(Cc1ccccc1)C2,-2%,11µM*,11µM*
O=C(Nc1ncccc1O)c1ccc(OCC2CCCO2)cc1 (stereo not given),x,u,10µM*
COc1cc([N+](=O)[O-])cc(/C=N/NC(=O)CSc2nnc(-c3ccccc3)n2C)c1O,x,1%,-18%
O=c1[nH]c(Cc2ccc(Cl)cc2)nc2ccccc12,0%,-10%,15%
SMILES,KinaseGlo FLuc,VP16 counter,RORgamma inh
Cc1cccc(NC(=S)N(CCCN2CCOCC2)C(C)c2cc3ccccc3o2)c1 (stereo not given),-1%,-2%[10 µM],13µM*
Cc1ccc(NC(CC(=O)c2ccccc2)C(=O)O)cc1Cl (stereo not given),x,-6%,-39%
N#CCC(CNc1ncc(C(F)(F)F)cc1Cl)OC(=O)c1cccc([N+](=O)[O-])c1 (stereo not given),1%,-11%[0.365 µM],6%
CCOC(=O)c1ccc(NC(=O)c2ccc(OC(C)C)c(OC)c2)cc1,3%,-13%,-3%
CCCCc1nc2c(c3c1C[C@H](C)OC3)CN(S(=O)(=O)CCCC)CC2,-7%[7.66 µM],x,x
Oc1ccc(CCNc2ncnc3ccc(Cl)cc23)cc1,x,6.3µM*,u
COS(C)(=O)=O,-2%,10%,-6%
COC(=O)/C(=C(/F)Sc1cc(C)c(O)c(C)c1)C(F)(F)F,-5%,5%,11%
CCCc1[nH][nH]c(=O)c1C(c1ccccc1)C(C#N)C#N (stereo not given),1%,9%,-22%
COc1cc(C(=O)N/N=c2/sc3ccccc3n2C)cc(OC)c1OC,0%,-15%,-29%
COC(OC)[C@@H](C)[C@H](OC)[C@@H](C)[C@H](OC)c1ccccc1,x,-2%[10 µM],-12%[10 µM]
Cc1cccc(NC(=O)c2nc[nH]c2C(=O)N[C@@H](CCCCNC(=O)OC(C)(C)C)C(=O)OC(C)(C)C)c1,x,16µM*,6.3µM*
CCOC(=O)C1CCN(CC(=O)Nc2cc(S(=O)(=O)N3CCOCC3)ccc2C)CC1,-2%,3%,-31%
COc1cc(/C=N/N2CCN(Cc3ccc(C)cc3)CC2)cc(OC)c1O,x,-7%,u
CCn1c2ccccc2c2cc(Nc3cc(C)nc4ncnn34)ccc21,5%,u,20µM*
CCOC(=O)c1cc([N+](=O)[O-])c([N+](=O)[O-])cc1NC(C)=O,7%,3.2µM*,5µM*
O=C(NCc1ccco1)c1ccc([N+](=O)[O-])o1,-3%,2%,5µM*
Cc1ccc(NC(=O)c2cc(-n3cnnc3)ccc2Cl)cc1,-1%,9%,3%
COc1ccc(CNC(=O)CNC(=O)c2cccs2)c(OC)c1,x,2%,16%
CCOc1ccc(S(=O)(=O)n2cnc(C)c2)cc1,x,3%,u
Cc1nnc(N(Cc2ccco2)C(=O)c2cccc(C#N)c2)s1,-4%,1%,13µM*
Cc1ccc(NC(=S)N2CCCC2)cc1C,x,-18%,u
COc1ccc(C2=NOC(C(=O)Nc3cccnc3)C2)cc1OC (stereo not given),x,-10%,8%
Cc1c(NC(=O)OC(C)C)sc(=S)n1C,4%,-2%,-12%
O=[N+]([O-])c1cccc(-c2n[nH]c(=S)n2-c2ccc(Br)cc2)c1,0%,0%,10µM*
SMILES,KinaseGlo FLuc,VP16 counter,RORgamma inh
Cc1cccc(-n2ncc3c2CCCC3NC(=O)c2ccc[n+]([O-])c2)c1C (stereo not given),x,u,34%
CC1CCC2CC1C2(C)C (stereo not given),x,-3%,-1%
O=C(COc1ccc(Cl)cc1Cl)NNC(=S)NC(=O)c1ccco1,x,u,11µM*
Cc1ccc(/C=N/NC(=O)c2nnn(-c3nonc3N)c2CN(C)C)s1,x,-6%,13%
COc1ccc(N2C(=O)[C@H]3CCC=C[C@H]3[C@@H]2c2ccccc2Br)cc1,0%[39.9 µM],32µM*,18µM*
Cn1ccnc1SCC(=O)Nc1ccc2c(c1)OC(F)(F)O2,4%,-10%,-8%
O=c1cc(N2CCc3ccccc32)[nH]c(=O)n1-c1ccc(Cl)cc1,-4%,-7%,7%
O=C(N/N=C/c1c(Cl)[nH]c2ccccc12)c1ccc2c(c1)OCCO2,x,-5%,-1%
CCn1nnnc1NCc1cccn1C,1%,-5%,-15%
Cc1ccc(C(=O)Nc2nc(-c3ccc([N+](=O)[O-])cc3)cs2)o1,2%,u,20%

# High-throughput results (PubChem)
